# Results: ChEMBL document CHEMBL3988442, “University of Dundee, Small-Polar-MMV Screening Library” (2021)
# The whole screen tested about 38,000 compounds, of which about 1,200 (3.2%) showed an effect of 50% or more. The median lay at about -58%. The entries come from a sample that favours strong results as a whole.
# Test system: Plasmodium falciparum
# Experiment: Calibr Malaria Delayed Death Assay SOP
# Type: functional, organism-based
# Parameters: scale not given: in the data most compounds retested in dose-response had high values
# Details: concentration 4.99e-06 (unit not given; other assays of the set use mol/L)
row,Structure (SMILES),Percent Effect [%]
1,CC(C)NC(=O)N1CCN(C(=O)NC(C)C)CC2(CNC(=O)C2)C1,-54.94
2,Cc1ccc(-c2cn3c(n2)CO[C@@H](CNCc2cnn(C)c2)C3)cc1,-51.89
3,CN(C)CC1CSCCCN1S(=O)(=O)c1ccc(C(F)(F)F)cc1 (stereo not given),60.28
4,Cc1occc1-c1nnc2n1NC(N)=C(C#N)S2,-74.61
5,Cc1ccoc1C(=O)N1Cc2c(CN3CCCCC3)nn(C)c2C1.O=CO,-35.59
6,Cc1cc(C)cc(S(=O)(=O)NCC2CNCCOC2)c1 (stereo not given),6.797
7,O=C(NCc1cccnc1)C1=NN(c2ccccc2)C(=O)CN1,39.33
8,COc1ccc(CNCC2CCN(CCO)CC2)cc1F,57.05
9,CC(=O)N1CCO[C@@H]2CN(Cc3cccc(Cl)c3)C[C@@H]2C1.O=C(O)C(F)(F)F,-40.86
10,CN(Cc1ccccc1)CC1CC2(CO1)CN(c1nncs1)C2 (stereo not given),-3.819
11,CNc1c(NCc2ccco2)c(=O)c1=O,-69.06
12,Cc1ccc(S(=O)(=O)NCC(O)c2ccoc2)s1 (stereo not given),-144.6
13,CCCc1nc2c(c(C)c(C)n2CCN(C)C)c(N)c1CC,89.53
14,CN(C)C(=O)c1nn(C)c2c1CN(Cc1cccs1)C2.O=C(O)C(F)(F)F.O=C(O)C(F)(F)F,-31.31
15,Cc1nc(CNC(=O)NC2CCCN(c3ncccn3)C2)cs1 (stereo not given),-24.32
16,CN(C)CCN1CCOCC12CCN(C(=O)C1CC1)CC2.O=C(O)C(F)(F)F.O=C(O)C(F)(F)F,-16.92
17,COc1cc(CN2CC(=O)N(c3ccc(C)cc3)CC2C)cc(OC)c1 (stereo not given),43.44
18,Cc1nc(O)cc(CN2CC=C(c3cnn(C(C)(C)C)c3)CC2)n1,-65.29
19,CCNS(=O)(=O)c1cccc(CSC)c1,-125.2
20,Cc1ccc(C(=O)NCc2cc(F)ccc2N2CCCN(C)CC2)o1,33.96
21,CN1CCN(c2ccccc2NC(=O)NCCc2ccccc2)CC1,83.6
22,O=C(Nc1cccc(OCC(F)F)n1)c1ccncc1,-44.55
23,N#Cc1cccc(OCCN2CCC(C(=O)N3CCOCC3)CC2)c1,-57.78
24,CC(NCc1cccc(COC2CCCC2)c1)c1cnn(C)c1 (stereo not given),19.99
25,COc1cccc(S(=O)(=O)NC(=O)CC2CCCO2)c1 (stereo not given),-80.63

row,Structure (SMILES),Percent Effect [%]
1,O=C(NC1CCN(CC2CCCC2)C1)N1CCC(OCC2CC2)CC1 (stereo not given),63.12
2,Cc1cnc(-n2cnnc2)c(-c2cccc3c2CCNC3)c1,-33.7
3,COC(=O)[C@H](C)NC(=O)c1cnc(Cc2ccc(F)cc2)s1,-108.7
4,NC(=O)C1CCC(NC(=O)COc2ccc(Cl)c(Cl)c2)CC1 (stereo not given),13.16
5,CN1CCN(C(=O)c2cc3sccc3n2Cc2ccccc2F)CC1,29.89
6,CN(C)CCN1C[C@@H]2CN(S(=O)(=O)c3ccccc3)C[C@@H]2C1=O.O=C(O)C(F)(F)F,-103
7,COc1ccccc1N1CCC(NCc2c(C)noc2C)C1 (stereo not given),24.81
8,O=c1cc(CN(Cc2ccco2)C2CC2)nc2ccc(Br)cn12,-50.29
9,Cc1ccccc1C1(CNCc2cnc(N3CCOCC3)nc2)CC1,50.04
10,Cc1ccccc1CN(CCN(C)C)Cc1ccc(S(C)(=O)=O)cc1,79.52
11,O=C(C(CNCc1ccco1)c1ccccc1)N1CCOCC1 (stereo not given),-74.95
12,Cc1csc(C2CCCCN2C(=O)COCc2nc(C)no2)n1 (stereo not given),-74.6
13,O=C(O)C(F)(F)F.O=C(O)C(F)(F)F.O=C(c1cccnc1)N1CCN2C[C@H](OCc3ccccc3)C[C@H]2C1,-25.13
14,CN1CCN(c2ccccc2CNC(=O)Cc2cccc(F)c2)CC1,77.21
15,CC(C)c1nnc(CN(C)Cc2ccccc2-c2ccccc2)o1,-137.8
16,Cc1nccc(-c2cccc(NCC(=O)NCC(=O)N3CCCC3)c2)n1,-89.65
17,COCCN1C[C@@H]2[C@@H](OC)CCN(Cc3ccco3)[C@@H]2C1.O=C(O)C(F)(F)F.O=C(O)C(F)(F)F,-1.66
18,c1ccc(-c2nnc([C@H]3CCN(C4CCOCC4)C3)o2)cc1,-0.6483
19,Cc1nccn1CCC1CCCCN1C(=O)c1ccc2[nH]nnc2c1 (stereo not given),-19.01
20,O=C(NCC1CCN(CCc2ccccc2)C1)c1cc(Cl)c[nH]1 (stereo not given),64.57
21,COCCn1ccnc1C1CCN(C(=O)CSc2nnc(C)s2)CC1,-110.9
22,Cc1nc(CN2CCCC(NCc3cccc4ccccc34)C2)no1 (stereo not given),57.02
23,CC(C)CC(CO)NS(=O)(=O)Cc1ccon1 (stereo not given),-57.79
24,CN(C)c1ncc(NC(=O)c2ccccc2C(F)(F)F)cn1,-13.75
25,COc1cccc(CN2CCCC2c2cccc(F)c2)c1OC (stereo not given),53.66

row,Structure (SMILES),Percent Effect [%]
1,CC(CCc1ccccc1)NC(=O)CNCCCN(C)C.O=C(O)C(=O)O (stereo not given),-24.06
2,CN1C(Cn2cccn2)C[C@@H]2CN(Cc3nccs3)CC[C@@H]21 (stereo not given in full),-108.4
3,CCCn1nc2c(cc1=O)CN(Cc1nc(CCOC)no1)CC2,60.93
4,COc1ccc(C2CCCCCN2Cc2cn(C)nc2C)cc1 (stereo not given),-0.1987
5,CN(C)C1CCN(C(=O)c2ccnn2-c2ccc3ccccn23)CC1.O=C(O)C(F)(F)F,-10.05
6,CC(C)Nc1nc(N2CCCC2)nc2c1CN(S(C)(=O)=O)CC2,50.55
7,CC(C)NC(=O)N1CCN(C(=O)c2ccco2)CC2(CC(=O)N(C)C2)C1 (stereo not given),-8.212
8,Cc1cccc(CS(=O)(=O)NCc2nn(C)c3c2COCC3)c1,-48
9,O=C(NCc1ccon1)N1CCC(n2ccc(C(F)(F)F)n2)CC1,-25.88
10,CO[C@H]1CCN(c2nnc(C)s2)C[C@@H]1Cc1ccccc1.O=C(O)C(F)(F)F,-43.17
11,Cc1cc(C(=O)Nc2cccn(Cc3ccc(F)cc3)c2=O)on1,-10.66
12,OCC1CCCN(Cc2c(C3CCCC3)[nH]c3ncccc23)C1 (stereo not given),11.34
13,Cc1cc(C)c2[nH]c(=O)c(CN3CCC(O)(CN(C)C)C3)cc2c1 (stereo not given),5.101
14,COc1cccc(CNc2nnc(C(C)(C)C)o2)c1OC,-115.2
15,Cc1noc([C@@]23CCO[C@@H]2CCN(S(=O)(=O)c2cccnc2)C3)n1,-112.8
16,Cc1ccc(CN2CC3(CCN(C(=O)Cc4ccc(Cl)cc4)C3)C2)o1,-2.786
17,COc1cccc(OC)c1CN1CC(=O)N(c2ccc(C)cc2)CC1C (stereo not given),75.45
18,COc1ccc(C)cc1CC(=O)NC1(C#N)CCOCC1,-117.4
19,O[C@@H]1CN(CC2=Cc3cc(Cl)ccc3OC2)CC[C@H]1N1CCCCCC1,-10.35
20,CN1CC=C(CCN(C)C(=O)CCc2ccccc2)CC1,19.5
21,Cc1nn(C)c(N2CCOCC2)c1CNC(C)c1ccccn1 (stereo not given),-39.11
22,CC1Oc2c(cccc2C(=O)N2CCCCCC2)NC1=O (stereo not given),-198.9
23,CCCc1nc2c(c(C)c(C)n2Cc2cccnc2)c(N)c1CC,64.11
24,Cc1ccc(C(O)CNC(=O)NCc2c(C)cc(C)[nH]c2=O)cc1 (stereo not given),-76.06
25,CN(C)C(=O)CN1CCC2(CCN(C(=O)N3CCCC3)CC2)C1=O,-157.2

row,Structure (SMILES),Percent Effect [%]
1,CN1CCN(C[C@H]2CC[C@@H](Cc3ccc4c(c3)OCO4)O2)CC1,-29.46
2,Cc1cc(NCCc2nc(C)cs2)nc(-c2cccnc2)n1,-152.4
3,CCn1c(C)cc(C(=O)Nc2ccccc2CN(C)C(C)=O)c1C,-65.04
4,O=C1CCC(=O)N1CCn1nnc(-c2ccc(Br)cc2)n1,-91.28
5,Cc1nc2c(c(NCc3ccc(-c4ccccn4)s3)n1)CCNCC2,73.48
6,Cc1nnc([C@@]23CCO[C@@H]2CCN(Cc2cccc4ccccc24)C3)o1,-36.67
7,CC(=O)NCC(=O)N1CCC(C2CCN(Cc3ccc(Cl)cc3)C2)CC1 (stereo not given),1.574
8,Cc1nnc(NC(=O)CN2CCCC(Cn3cncn3)C2)s1 (stereo not given),-101.2
9,O=C(O)Cn1nc(C2CC2)c2c(-c3ccco3)ccnc21,-116
10,O[C@H]1CC[C@@H](Cc2cc(-c3ccccc3)on2)O[C@@H]1CNCC1CC1,37.66
11,O=C(NCCNc1ccc(Br)cn1)c1ccc(O)cc1,-25.48
12,Cc1ccccc1N1CC2(CCN(S(=O)(=O)C3CC3)C2)CC1=O (stereo not given),-190.8
13,COC(=O)c1ccc2c(-c3ccnc(N[C@@H](C)CO)n3)c[nH]c2c1,-32.75
14,COc1ccc(C[C@H]2CN(c3cc(OC)ncn3)CC[C@@H]2OC)cc1.O=C(O)C(F)(F)F,-3.62
15,CC1CCN(C(=O)C2CCN(c3ccc(Cl)cc3C#N)CC2)CC1,59.54
16,Cc1c(Br)cccc1C(=O)NCC1CCNCC1.Cl,-131.1
17,CN(Cc1ccco1)[C@@H]1CN(Cc2cnn(C)c2)[C@@H]2CCCO[C@H]12.O=C(O)C(F)(F)F.O=C(O)C(F)(F)F,23.66
18,COCC1CC2(CCN(CC3CC3)CC2)CN1Cc1ccccn1.O=C(O)C(F)(F)F.O=C(O)C(F)(F)F (stereo not given),39.61
19,COCC(Nc1nc(N(C)C)nc2c1CCNCC2)c1ccccn1 (stereo not given),-46.74
20,CCn1cc(Br)c(C(=O)NCc2ccccc2)n1,-62.24
21,CC(C)NC(=O)[C@H](C)NC(=O)N1CCN(c2ccc(Cl)cc2)CC1,-40.36
22,COc1cccc(C2CCCN2C(=O)NCCCn2cccn2)c1 (stereo not given),-100.5
23,Cn1cc(CNCCOc2ccc(F)c(F)c2)c(-c2cccnc2)n1,53.44
24,Cc1ccc(-c2cc(C(=O)NCCCc3csc(N)n3)[nH]n2)s1,65.08
25,O=C(C1CC2(CCNCC2)CN1)N1CCN(c2ccccc2)CC1 (stereo not given),-125.3
